25 compounds from PubChem BioAssay can be followed below.

This assay can be described thus: sensitizers of A549 cells to miR-34 induction, primary screen, imaging, A549 dox-inducible miR-34, nuclei and caspase counts (AID 1347080). Further: test concentration not given here. The conditions noted are these: A549 miR-34 inducible, Hoechst nuclei count, 48 h; measured here: total cells with miR-34 induction; stronger effect = lower value.
On to `O=P(O)(O)OC1[C@H](OP(=O)(O)O)[C@H](O)C(O)[C@H](O)[C@H]1OP(=O)(O)O` (stereo not given in full), for which the cell count was 5720.

Turning to `CCCCCCCCCCCCC/C=C/[C@@H](O)[C@H](COP(=O)(O)O)NC(=O)CCCCCCC`, the cell count is 5610.

`O=C1OC(O)C(c2cc3ccccc3s2)=C1Br` (stereo not given): the cell count was 5180.

In the case of `CCCCC[C@@H](O)/C=C/[C@H]1[C@H](O)CC(=O)[C@@H]1CCCCCCC(=O)O`, the cell count was 5460.

For `CCCCCCCCCCCCCCCC(=O)OC[C@@H](O)COP(=O)(O)O`, the cell count was determined as 5760.

Take `CCCCC[C@H](O)/C=C/[C@H]1[C@H](O)CC(=O)[C@@H]1CCCCCCC(=O)NCCO`: the cell count turned out to be 5990.

As to `CCCCCCCCCCCCCCCCC/C=C\C(=O)O`, the cell count stood at 5170.

With `CCCCC[C@@](C)(O)/C=C/[C@H]1C=CC(=O)[C@@H]1C/C=C\CCCC(=O)O`, the cell count is 5680.

For the compound `O=C(OCc1ccccc1)[C@H](O)c1ccccc1`, the cell count was determined as 5580.

Take `C=CCN(C)CCCCCCOc1ccc(C(=O)c2ccc(Br)cc2)c(F)c1`: the cell count stood at 5700.

As for `O=C(O)CCC/C=C/C[C@@H]1[C@@H](/C=C/[C@@H](O)COc2cccc(C(F)(F)F)c2)[C@H](O)C[C@@H]1O`, the cell count was 6470.

As for `CCCCCCCCCCCCCCCCCCCCCCCCC(=O)OC`, the cell count is 6850.

For `CCCCCCCCCCCCCCCCCCCCCCCCCCCCCCO`, the cell count is 6130.

Turning to `CC/C=C\C/C=C\C/C=C\C/C=C\C/C=C\CCCC(=O)O[C@H](COCCCCCCCCCCCCCCCC)COP(=O)([O-])OCC[N+](C)(C)C`, the cell count stood at 5330.

Consider `CCCCC/C=C\C=C\[C@H](O)CCCCCCCC(=O)O`, for which the cell count was 5810.

On to `CCCCC[C@@H](O)/C=C/[C@H]1C[C@H]2C[C@@H]([C@@H]1C/C=C\CCCC(=O)O)C2(C)C`, for which the cell count came out at 5480.

On to `CCCCC[C@@](C)(O)/C=C/[C@H]1[C@H](O)CC(=O)[C@@H]1C/C=C\CCCC(=O)O`, for which the cell count is 5770.

For the compound `CCCCC/C=C\C/C=C\C/C=C\CCCCC(=O)OC`, the cell count is 6900.

With `CCCCCCCC/C=C\CCCCCCCC(=O)OCC`, the cell count was determined as 5610.

In the case of `CCCC1([C@@H](O)C/C=C/[C@H]2[C@H](O)CC(=O)[C@@H]2CCCCCCC(=O)O)CCC1`, the cell count was 5970.

For the compound `CC(C)OC(=O)CCC/C=C\C[C@@H]1[C@@H](/C=C/C(F)(F)COc2ccccc2)[C@H](O)C[C@@H]1O`, the cell count was 5900.

Turning to `CCCCC[C@@](C)(O)/C=C/[C@@H]1[C@@H](C/C=C\CCCC(=O)OC)[C@@H](O)C[C@H]1O`, the cell count is 5940.

As for `CCOC(=O)c1c(Cc2cccc(Cl)c2)[nH]c2c1cc(O)c1ccccc12`, the cell count worked out at 4980.

Turning to `CCCC[C@H](CCC(=O)O)NC(=O)CCCCCCc1ccccc1`, the cell count came out at 6520.

Take `NC(=Nc1ccc(F)cc1)NO`: the cell count is 5540.
